Measurements as given in the supplement of paper PMC10849652.
About 7,900 targets were measured; listed, in parts, are those with a hit and a random draw of the rest. About 0.6% of all pairs of compound and target were hits. Unmarked numbers belong to inactive results.

What was measured:
Experiment in all cases: log2 fold change, soluble protein after heating vs DMSO (PISA); higher = thermal stabilisation; K562 cells, 10 uM, 30 min; active = over 0.2 and 3.5 SD of the protein, either way, in both replicates (recomputed)
bafetinib = compound: Cc1ccc(NC(=O)c2ccc(CN3CC[C@H](N(C)C)C3)c(C(F)(F)F)c2)cc1Nc1nccc(-c2cncnc2)n1 [bafetinib]
Procedure, shortened: (§1)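 K562 cells at 2×10^6 cells/mL were given 10 μM compound for 30 min. Aliquots then went through 3 min of heating across 48°C-58°C, were pooled, and were extracted in PBS with 0.5% NP-40 at 4°C, and the supernatant after 21,000xg for 90 min was quantified by TMTpro 16plex LC-MS/MS with channel sums equalised. Thermal stability relative to control samples, from duplicates, is given as log2 fold change.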

[1] = compound: Cc1cccc(CC(=O)N2CCc3c2ccc(-c2cn(C)c4ncnc(N)c24)c3F)n1
Procedure, shortened: as §1

nilotinib = compound: Cc1cn(-c2cc(NC(=O)c3ccc(C)c(Nc4nccc(-c5cccnc5)n4)c3)cc(C(F)(F)F)c2)cn1 [nilotinib]
Procedure, shortened: as §1

[2] = compound: Cc1nc(Nc2n[nH]c3c2CN(C(=O)N[C@H](CN(C)C)c2ccccc2)C3(C)C)c2sccc2n1
Procedure, shortened: as §1

dasatinib = compound: Cc1nc(Nc2ncc(C(=O)Nc3c(C)cccc3Cl)s2)cc(N2CCN(CCO)CC2)n1 [dasatinib]
Procedure, shortened: as §1

[3] = compound: Cc1ncc(-c2ccnc(Nc3ccc(S(C)(=O)=O)cc3)n2)n1C(C)C
Procedure, shortened: as §1

[4] = compound: Cn1cc(-c2ccc3c(c2)CCN3C(=O)Cc2cccc(C(F)(F)F)c2)c2c(N)ncnc21
Procedure, shortened: as §1

[5] = compound: Cn1cc(-c2ccc3nnc(C(F)(F)c4ccc5ncccc5c4)n3n2)cn1
Procedure, shortened: as §1

tipifarnib = compound: Cn1cncc1[C@@](N)(c1ccc(Cl)cc1)c1ccc2c(c1)c(-c1cccc(Cl)c1)cc(=O)n2C [tipifarnib]
Procedure, shortened: as §1

mubritinib = compound: FC(F)(F)c1ccc(/C=C/c2nc(COc3ccc(CCCCn4ccnn4)cc3)co2)cc1 [mubritinib]
Procedure, shortened: as §1

[6] = compound: NC(=O)Nc1cc(-c2cccc(F)c2)sc1C(=O)N[C@H]1CCCNC1
Procedure, shortened: as §1

[7] = compound: NC(=O)c1cnc(N[C@@H]2CCCC[C@@H]2N)nc1Nc1cccc(-n2nccn2)c1
Procedure, shortened: as §1

[8] = compound: NC1(c2ccc(-c3nc4ccn5c(=O)[nH]nc5c4cc3-c3ccccc3)cc2)CCC1
Procedure, shortened: as §1

[9] = compound: NCC(=O)Nc1ccc(-n2nc(C(F)(F)F)cc2-c2ccc3c(ccc4ccccc43)c2)cc1
Procedure, shortened: as §1

entinostat = compound: Nc1ccccc1NC(=O)c1ccc(CNC(=O)OCc2cccnc2)cc1 [entinostat]
Procedure, shortened: as §1

vorinostat = compound: O=C(CCCCCCC(=O)Nc1ccccc1)NO [vorinostat]
Procedure, shortened: as §1

citarinostat = compound: O=C(CCCCCCNC(=O)c1cnc(N(c2ccccc2)c2ccccc2Cl)nc1)NO [citarinostat]
Procedure, shortened: as §1

silmitasertib = compound: O=C(O)c1ccc2c(c1)nc(Nc1cccc(Cl)c1)c1ccncc12 [silmitasertib]
Procedure, shortened: as §1

[10] = compound: O=C1NC(=O)C(c2cnc3ccccn23)=C1c1cn2c3c(cc(F)cc13)CN(C(=O)N1CCCCC1)CC2
Procedure, shortened: as §1

[11] = compound: c1cc(OCCN2CCCCC2)cc(-c2n[nH]c3ccc(-c4nnc[nH]4)cc23)c1
Procedure, shortened: as §1

Chain of UniProt Q9UIV1 (Q9UIV1 whole entry, looked up): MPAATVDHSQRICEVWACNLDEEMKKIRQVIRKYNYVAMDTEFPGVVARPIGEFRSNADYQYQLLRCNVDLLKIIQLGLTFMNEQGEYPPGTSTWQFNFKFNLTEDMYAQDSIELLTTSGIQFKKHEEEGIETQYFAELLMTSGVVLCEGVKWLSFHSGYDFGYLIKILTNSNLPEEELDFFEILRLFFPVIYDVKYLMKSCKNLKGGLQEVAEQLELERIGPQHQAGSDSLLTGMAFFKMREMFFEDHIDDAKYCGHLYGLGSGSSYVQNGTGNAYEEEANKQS
Chain of UniProt Q8NHZ8 (Q8NHZ8 whole entry, looked up): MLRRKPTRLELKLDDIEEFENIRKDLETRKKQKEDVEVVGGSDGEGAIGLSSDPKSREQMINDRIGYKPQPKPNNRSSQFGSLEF
Chain of UniProt Q9NXV6 (Q9NXV6 whole entry, looked up): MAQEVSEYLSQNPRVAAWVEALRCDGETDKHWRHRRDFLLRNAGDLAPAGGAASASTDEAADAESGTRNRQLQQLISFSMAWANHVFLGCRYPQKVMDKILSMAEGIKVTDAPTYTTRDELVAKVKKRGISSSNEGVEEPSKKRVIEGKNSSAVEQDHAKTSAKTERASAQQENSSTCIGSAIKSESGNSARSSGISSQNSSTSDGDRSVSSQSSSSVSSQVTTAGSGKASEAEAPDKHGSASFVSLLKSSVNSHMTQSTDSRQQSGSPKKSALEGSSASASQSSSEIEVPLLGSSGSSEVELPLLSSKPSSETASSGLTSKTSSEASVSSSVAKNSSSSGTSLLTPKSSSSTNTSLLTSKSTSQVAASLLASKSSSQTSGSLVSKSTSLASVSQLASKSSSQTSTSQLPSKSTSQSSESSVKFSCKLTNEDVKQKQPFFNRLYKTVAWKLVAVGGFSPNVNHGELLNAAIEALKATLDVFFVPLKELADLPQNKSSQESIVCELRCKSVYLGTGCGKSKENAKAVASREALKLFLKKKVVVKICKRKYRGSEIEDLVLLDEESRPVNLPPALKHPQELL
Chain of UniProt Q96RR4 (Q96RR4 whole entry, looked up): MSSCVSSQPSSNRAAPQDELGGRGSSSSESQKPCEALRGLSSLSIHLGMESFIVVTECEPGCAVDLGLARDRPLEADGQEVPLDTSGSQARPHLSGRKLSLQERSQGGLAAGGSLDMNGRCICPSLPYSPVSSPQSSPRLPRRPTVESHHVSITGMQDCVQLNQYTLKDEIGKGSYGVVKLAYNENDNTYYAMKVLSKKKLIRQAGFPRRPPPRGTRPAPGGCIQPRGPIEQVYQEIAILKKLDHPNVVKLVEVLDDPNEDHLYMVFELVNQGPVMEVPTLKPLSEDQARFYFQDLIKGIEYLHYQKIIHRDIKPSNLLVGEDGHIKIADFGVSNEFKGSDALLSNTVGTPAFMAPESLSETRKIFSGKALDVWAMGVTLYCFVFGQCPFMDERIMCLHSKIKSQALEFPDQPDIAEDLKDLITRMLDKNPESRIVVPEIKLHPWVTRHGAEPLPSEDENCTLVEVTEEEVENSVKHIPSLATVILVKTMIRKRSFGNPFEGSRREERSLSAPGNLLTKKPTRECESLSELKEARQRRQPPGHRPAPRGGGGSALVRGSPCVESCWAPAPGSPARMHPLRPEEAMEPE
Chain of UniProt P21127 (P21127 whole entry, looked up): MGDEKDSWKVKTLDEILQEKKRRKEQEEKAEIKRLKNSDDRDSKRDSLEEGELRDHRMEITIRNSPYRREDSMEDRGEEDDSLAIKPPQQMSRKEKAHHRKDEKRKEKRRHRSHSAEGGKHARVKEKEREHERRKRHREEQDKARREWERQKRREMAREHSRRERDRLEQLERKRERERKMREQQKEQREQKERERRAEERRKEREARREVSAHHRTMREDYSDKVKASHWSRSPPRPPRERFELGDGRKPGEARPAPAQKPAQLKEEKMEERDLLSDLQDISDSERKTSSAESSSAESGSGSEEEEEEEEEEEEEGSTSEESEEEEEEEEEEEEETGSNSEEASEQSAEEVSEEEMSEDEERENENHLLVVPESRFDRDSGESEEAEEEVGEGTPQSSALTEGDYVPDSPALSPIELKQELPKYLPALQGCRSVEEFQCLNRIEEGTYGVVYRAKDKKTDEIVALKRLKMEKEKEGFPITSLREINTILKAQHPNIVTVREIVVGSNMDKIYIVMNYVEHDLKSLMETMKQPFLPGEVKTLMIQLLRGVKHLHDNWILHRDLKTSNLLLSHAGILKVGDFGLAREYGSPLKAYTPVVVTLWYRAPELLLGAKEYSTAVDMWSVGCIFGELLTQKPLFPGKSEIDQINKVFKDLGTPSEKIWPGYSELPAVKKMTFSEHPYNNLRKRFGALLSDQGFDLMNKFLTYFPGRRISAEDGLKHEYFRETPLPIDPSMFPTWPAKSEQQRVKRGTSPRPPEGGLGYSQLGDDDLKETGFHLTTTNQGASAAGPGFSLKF
Chain of UniProt P60033 (P60033 whole entry, looked up): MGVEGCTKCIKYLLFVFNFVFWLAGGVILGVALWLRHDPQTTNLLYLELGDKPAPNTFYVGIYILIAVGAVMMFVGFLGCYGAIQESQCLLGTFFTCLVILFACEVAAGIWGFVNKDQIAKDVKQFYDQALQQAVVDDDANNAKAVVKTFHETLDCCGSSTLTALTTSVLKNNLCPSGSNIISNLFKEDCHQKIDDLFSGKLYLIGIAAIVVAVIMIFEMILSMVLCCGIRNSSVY
Chain of UniProt Q8N4Q1 (Q8N4Q1 whole entry, looked up): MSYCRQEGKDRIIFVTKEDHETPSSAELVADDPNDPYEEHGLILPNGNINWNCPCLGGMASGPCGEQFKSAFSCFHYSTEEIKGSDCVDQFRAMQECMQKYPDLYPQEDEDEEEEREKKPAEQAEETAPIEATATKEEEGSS
Chain of UniProt P19784 (P19784 whole entry, looked up): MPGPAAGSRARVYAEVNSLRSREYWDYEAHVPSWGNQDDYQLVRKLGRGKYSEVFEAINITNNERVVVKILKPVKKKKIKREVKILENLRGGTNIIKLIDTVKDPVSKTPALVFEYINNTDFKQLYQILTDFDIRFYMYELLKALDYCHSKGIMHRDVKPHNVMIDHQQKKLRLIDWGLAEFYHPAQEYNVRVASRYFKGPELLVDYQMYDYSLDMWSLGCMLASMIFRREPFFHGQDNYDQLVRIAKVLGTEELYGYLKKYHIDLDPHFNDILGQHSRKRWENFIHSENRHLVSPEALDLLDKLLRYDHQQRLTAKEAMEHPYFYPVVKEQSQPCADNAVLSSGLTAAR

Row | Target | log2 fold change (bafetinib) | log2 fold change [1] | log2 fold change (nilotinib) | log2 fold change [2] | log2 fold change (dasatinib) | log2 fold change [3] | log2 fold change [4] | log2 fold change [5] | log2 fold change (tipifarnib) | log2 fold change (mubritinib) | log2 fold change [6] | log2 fold change [7] | log2 fold change [8] | log2 fold change [9] | log2 fold change (entinostat) | log2 fold change (vorinostat) | log2 fold change (citarinostat) | log2 fold change (silmitasertib) | log2 fold change [10] | log2 fold change [11]
1 | CD81 (UniProt P60033) | 0.089 | -0.026 | 0.051 | 0.016 | 0.079 | -0.015 | 0.108 | 0.131 | 0.041 | 0.05 | -0.051 | 0.222 | 0.21 | 0.231 | -0.028 | -0.074 | 0.065 | 0.052 | 0.066 | -0.166
2 | CDC26 (UniProt Q8NHZ8) | -0.034 | 0.162 | -0.011 | -0.059 | 0.143 | 0.029 | 0.179 | -0.027 | 0.131 | -0.028 | 0.034 | 0.352 | 0.152 | 0.704 (active) | 0.097 | 0.019 | -0.025 | -0.003 | 0.007 | -0.003
3 | CHCHD4 isoform 2 (UniProt Q8N4Q1) | 0 | 0.764 (active) | -0.054 | -0.015 | -0.121 | -0.039 | -0.185 | -0.059 | -0.208 | 0 | 0.335 | 0.06 | -0.007 | 0.084 | 0.339 | 0.442 | -0.013 | 0.038 | 0.123 | 0.027
4 | CNOT7 (UniProt Q9UIV1) | 0.059 | -0.037 | -0.077 | -0.057 | -0.255 | 0.002 | -0.034 | -0.051 | -0.075 | 0.014 | -0.053 | 0.039 | 0 | 0.028 | 0.091 | 0.152 | -0.12 | 0.12 | 0.032 | -0.089
5 | CDKN2AIP (UniProt Q9NXV6) | 0.034 | 0.021 | -0.021 | 0.034 | -0.041 | 0.015 | -0.049 | -0.012 | 0.046 | -0.011 | 0.003 | 0.044 | -0.018 | -0.026 | 0.017 | 0.027 | 0.013 | 0.026 | 0.022 | -0.071
6 | CAMKK2 (UniProt Q96RR4) | 0.04 | -0.144 | -0.008 | 0.226 | 0 | -0.14 | -0.083 | 0.102 | -0.076 | -0.024 | -0.088 | -0.389 | -0.113 | -0.047 | 0.015 | 0.323 | -0.144 | 0.128 | -0.038 | 0.036
7 | CSNK2A2 (UniProt P19784) | -0.042 | -0.008 | -0.009 | 0.016 | -0.056 | -0.019 | -0.009 | 0.038 | -0.033 | -0.019 | -0.069 | 0.008 | -0.052 | 0.069 | -0.015 | 0.086 | 0.011 | 0.873 (active) | -0.076 | 0.022
8 | CDK11B (UniProt P21127) | 0.027 | -0.009 | 0.106 | -0.038 | 0.014 | -0.036 | 0.007 | 0.228 | 0.104 | 0.085 | -0.114 | -0.012 | 0.031 | 0.006 | -0.111 | 0.064 | -0.047 | -0.061 | 0.072 | -0.301
